Measured values published in PubChem BioAssay AID592 (National Center for Advancing Translational Sciences (NCATS), 2007).
Fewer than 10 of roughly 59,000 compounds were called active. How the calls were made is not given here. The list is a sample of the results.

Assay: qHTS Assay for Spectroscopic Profiling in A647 Spectral Region
Conditions: Compound fluorescence, A647 channel (570/671 nm), Tris buffer; hits give high values
From the text: NIH Molecular Libraries Screening Centers Network [MLSCN] NIH Chemical Genomics Center [NCGC] […] Occasionally, the artifactual effect may originate from the compounds own spectral or other biophysical properties which generally tend to track its assay concentration. Pre-screening/profiling the library with respect to the compounds spectral properties should help one exclude false positives early on. While the most informative fluorescent profiling data set is obtained by performing a full excitation and emission scan of each well by using a monochromator-based plate reader, such an approach is practical only on a very limited scale as scanning each well requires long time. An alternative approach, applied here, is to perform plate reader scans using selected excitation and emission wavelength pairs to generate a multidimensional relational database that correlates compound concentration and the respective relative fluorescence intensity at a given wavelength set. A standard curve of Alexa 647 (A647) present on each plate as six-point concentration series, was used to compute a normalized fluorescence response, termed dye-equivalent concentration, for each compound at each concentration.
NCGC Assay Protocol Summary: Buffer: 100 mM Tris buffer, pH 8.0 Dye standard plate: The wells in columns 1 through 4 of a Kalypsys polypropylene 1536-well compound plate were filled with standard solutions of fluorophore corresponding to the spectral region of interest. Solutions of A647 were placed in the following wells: AC1, AD1: 3 mM, AC2, AD2: 300 uM, AC3, AD3: 30 uM, AC4, AD4: zero (DMSO), AE1, AF1: 3 uM, AE2, AF2: 900 nM, AE3, AF3: 300 nM, AE4, AF4: zero (DMSO). Assay Steps: Six uL of buffer were dispensed to 1536-well Greiner black plates. Compounds and dye standards (23 nL) were transferred via Kalypsys PinTool. The plates were incubated for 15 min at room temperature, and then read on ViewLux (Perkin-Elmer) High-throughput CCD imager using 570 nm and 671 nm excitation and emission filter set. Keywords: NIH Roadmap, MLSCN, MLI, MLSMR, qHTS, NCGC, A647, A-647, Fluorescent Profiling.

Max dye-equivalent concentration, inactive:
O=c1c(-c2cccs2)nc2cnc(Oc3ccccc3)nc2n1-c1ccccc1 2.8 nM
COc1cc(C2C3C(=O)N(c4ccccc4)C(=O)C3ON2c2ccccc2)ccc1O (stereo not drawn) 30 nM
COc1ccc2oc(=O)c(C(=O)O)cc2c1 1 nM
O=C1N(Cc2ccc3c(c2)OCO3)c2ccccc2C1(O)c1c[nH]c2ccccc12 (stereo not drawn) 1 nM
O=C1CCC(C(=O)Nc2ccc(OC(F)F)cc2)N1 (stereo not drawn) 1 nM
CC(=O)N1CCC2(CCCN(c3ncccn3)C2)CC1 1 nM
Cc1ccccc1Nc1nnc(C)c(=O)[nH]1 45 nM
Cc1ccc(-n2c(N)c(C(=O)N3CCOCC3)sc2=S)c(C)c1 1 nM
CC(=O)OC(C(=O)NC1CCCCC1)c1ccccc1 (stereo not drawn) 30 nM
NC(=O)C1CCN(C(=O)c2ccc(C(F)(F)F)cc2)CC1 1 nM
COc1cccc(Cn2c(=O)c(C)nc3cnc(Oc4ccccc4)nc32)c1 1 nM
Cc1cccc(NC(=O)c2ccccc2NC(=O)C(C)(C)C)n1 39 nM
CCc1ccccc1NC1c2ccccc2C(=O)N1c1cccnc1 (stereo not drawn) 11 nM
CCOC(=O)c1c(C)nc(-c2ccccc2)nc1NC(=O)C(C)C 1 nM
Cc1nc(NCc2ccccc2)c(C(N)=O)c2c1COC(C)(C)C2 37 nM
COc1ccccc1CNC(=O)CCCn1c(=O)c2ccccc2n(CC(=O)NC2CCCC2)c1=O 28 nM
O=C(c1cccs1)N1CCN(C(=O)N2CCOCC2)CC1 9.6 nM
CC1Cc2nc(SCC(=O)Nc3ccccc3F)n(C)c(=O)c2S1 (stereo not drawn) 1 nM
COc1ccc2nccc(C(=O)O)c2c1 1 nM
CCn1c(=N)c(S(=O)(=O)c2ccc(F)cc2)cc2c(=O)n3ccccc3nc21 1.8 nM
O=C(CCCN1C(=O)CSc2ncccc21)N1CCN(c2cccc(C(F)(F)F)c2)CC1 6.4 nM
COc1ccc(C(=O)Nc2cccnc2)cc1C(=O)Nc1cccnc1 1.5 nM
OCCCN1c2ccccc2Nc2nnc(-c3ccccc3)cc21 20 nM
CCOC(=O)c1[nH]cnc1C(=O)NC1CCCCC1 1 nM
ClC(Cl)(Cl)C(N1CCN(c2ccccc2)CC1)N1CCN(c2ccccc2)CC1 1 nM
CN(Cc1ccco1)c1cc(-c2ccccc2C(F)(F)F)ncn1 1 nM
CC(=O)Oc1cccc(N2C(=O)CC(Nc3ccc(N4CCOCC4)cc3)C2=O)c1 (stereo not drawn) 1 nM
Cn1c(=O)[nH]c(=O)c2c1nc(N(CCO)Cc1ccccc1)n2Cc1ccccc1Cl 78 nM
Cn1cccc1C(=O)N1CCC2(CC1)CN(c1cccc(-c3ccccc3)c1)C2 18 nM
CCCCn1c(=S)[nH]c2ncccc2c1=O 1 nM
CC1(C)SC2c3ccccc3C(=O)N2[C@@H]1C(=O)NCc1ccco1 (stereo partly drawn) 1 nM
O=C(O)CN1C(=O)CC(Cc2ccccc2)C1=O (stereo not drawn) 1 nM
O=C(Cc1c(F)cccc1Cl)N1CCN(C(=O)c2ccco2)CC1 7.2 nM
CCCn1c(=O)c2[nH]c(-c3ccc(OCC(=O)NCCN)cc3)nc2n(CCC)c1=O 50 nM
O=c1[nH]c(=O)c2nc3ccccc3nc2[nH]1 49 nM
Cc1nc2nc3c(cn2n1)C(=O)CC(c1ccccc1)C3 (stereo not drawn) 28 nM
CSCC[C@H](NC(=O)NCc1cccs1)C(=O)O 3.7 nM
CN(C(=O)COc1nnc(-c2cccs2)c(-c2cccs2)n1)c1ccccc1 1 nM
Cc1cc(N2C(=O)C(=O)/C(=C(/O)c3ccccc3)C2c2cccc(Br)c2)no1 (stereo not drawn) 1.8 nM
C/C(N)=C(\C#N)C(=O)NCCc1ccccn1 39 nM
CCc1nnc(NC(=O)c2nc3nccc(C)n3n2)s1 18 nM
N#Cc1ccc(CSc2nnc(-c3ccccn3)n2-c2ccc(Cl)cc2)cc1 2.1 nM
Clc1ccc(C=Nc2ccc3c(c2)Cc2ccccc2-3)c(Cl)c1 3.2 nM
CN(C)CCCNC(=O)c1ccc2[nH]c3ccccc3c2c1 3 nM
CC(C)CSC[C@@H]1O[C@H](n2cnc3c(N)nccc32)[C@H](O)[C@@H]1O 13 nM
Cc1ccccc1Nc1nc(N)nc(CN2CCN(c3ccccn3)CC2)n1 44 nM
COc1ccc(C(c2nnnn2Cc2cccs2)N2CCN(c3ccccc3)CC2)cc1OC (stereo not drawn) 11 nM
COC(=O)CNC(=O)c1ccc2c(c1)S(=O)(=O)c1ccccc1C2=O 6.7 nM
O=C(O)c1ccc(C(=O)c2ccccc2C(=O)O)cc1C(=O)O 3.2 nM
O=C(O)CSCNC(=O)CC12CC3CC(CC(C3)C1)C2 1.2 nM
COc1cc(C(=O)N(Cc2ccc(N(C)C)cc2)C2CCS(=O)(=O)C2)cc(OC)c1OC (stereo not drawn) 8.2 nM
O=S(=O)(/C=C/c1ccccc1)NCCc1ccccn1 23 nM
Fc1ccccc1C(c1nnnn1Cc1ccc2c(c1)OCO2)N1CCN(Cc2ccccc2)CC1 (stereo not drawn) 3.5 nM
Cc1cc(C)nc(SCc2nnc(SCC(=O)OC3CCCCC3)o2)n1 1 nM
Cc1csc(NC(=O)C2CCCN2C(=O)OCC(C)C)n1 (stereo not drawn) 15 nM
N=C(CC(=O)Nc1ccccn1)c1ccccc1 36 nM
Cc1oc(C)c(C(=O)NCCCC(=O)O)c1C(=O)NCCCC(=O)O 15 nM
Cc1c(O)c(Br)c(C)c(O)c1Br (tested in a mixture with another compound) 36 nM
